Screens from PubChem.
T cruzi growth-1: T. cruzi intracellular proliferation inhibitors, primary screen, cell-based, beta-gal Tulahuen parasites, NIH3T3 host, luminescence; T. cruzi beta-gal in NIH3T3, GalScreen luminescence, 90 h; inhibition, % at 8.34 µM; actives 5.9% (n = 77,000);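 active = mean inhibition above about 93%, with at least 55% of replicates each passing it, limit read from the data, passing the limit was not always enough; inconclusive = only one of those two conditions holds; inactive = neither condition holds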
Pf Dd2 growth: P. falciparum Dd2 growth inhibitors, primary screen, SYBR Green fluorescence, single dose replicates. 72 h; active compounds read low. activity change, % at 10 µM. actives 2.3% (n = 94,000). AID 1159554, 2015; in the data active = activity change below about -80%; inconclusive = no clear call, values can overlap the other calls
C diff growth: C. difficile growth inhibitors, primary screen, HTS. Clostridium difficile clinical isolate growth, OD600, 24 h; active compounds read low. growth activity, negative = inhibition, % at 16 µg/mL (by protocol). actives 0.25% (n = 86,000);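 active = mean growth activity at or below -80% and every replicate also at or below -80%; inconclusive = mean at or below -80% but some replicate above -80%; inactive = mean growth activity above -80%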;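 also: 0% = DMSO wells and -100% = levofloxacin 16 µg/mL wells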
T cruzi growth-2: T. cruzi intracellular proliferation inhibitors, confirmation, cell-based, NIH3T3 host, beta-gal parasite, luminescence, cherry-pick | shares compounds with T cruzi growth-1 | T. cruzi beta-gal in NIH3T3, GalScreen luminescence, 90 h | inhibition, % at 8.35 µM | actives 72% (n = 5,600) | AID 651739, 2012;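 active = mean replicate inhibition above about 95% and at least 55% of replicates individually reaching it, limit read from the data; inconclusive = only one of the two criteria is met; inactive = neither criterion is met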
T cruzi growth-3: inhibitors of intracellular T. cruzi replication, confirmation, NIH3T3 host cells, beta-gal parasites, cherry-pick, set 2; shares compounds with T cruzi growth-1; T. cruzi beta-gal in NIH3T3, GalScreen luminescence, 90 h; inhibition, % at 2.09 µM; actives 21% (n = 5,600); AID 651740, 2012;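 active = mean inhibition above about 95%, with at least 55% of replicates also reaching it, limit read from the data; inconclusive = meets just one of the two conditions; inactive = meets neither condition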;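 also: plate controls were neutral control median for no effect and positive control median for full effect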
3T3 cytotox: cytotoxicity in mouse NIH/3T3 fibroblasts, confirmation, cytotoxicity control for T. cruzi proliferation inhibitor project, cell-based, cherry-pick, single point; shares compounds with T cruzi growth-1; AID 651742, 2012; cytotoxicity (signal decrease), % at 8.35 µM; NIH/3T3 viability, CellTiter-Glo ATP luminescence, 90 h; actives 14% (n = 5,600);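 active = mean signal decrease across replicates above about 35% based on untreated-well scatter, with enough replicates individually passing, limit read from the data; inconclusive = no rule stated though some were filed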;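 also: 0% = median of neutral control wells and 100% = median of positive control wells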
3T3 cytotox 2: NIH/3T3 fibroblast cytotoxicity, confirmation, cytotoxicity control, cell-based, cherry-pick, single point, set 2 | AID 651744, 2012 | actives 56% (n = 5,600) | shares compounds with T cruzi growth-1 | NIH/3T3 viability, CellTiter-Glo ATP luminescence, 90 h | inhibition, % at 24.9 µM;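 active = mean loss of cell viability signal at or above a set limit, and enough replicates individually reaching it; inconclusive = meets only the mean limit or only the replicate share; inactive = meets neither condition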;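 also: 0% = median of neutral control wells and 100% = median of positive control wells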
The depositor's hits bear a star; ? = inconclusive; . = no result shown. Rows were chosen to be rich in hits. Some 6.7% of all compounds tested hit in one or more screens of this group.

SMILES	T cruzi growth-1	Pf Dd2 growth	C diff growth	T cruzi growth-2	T cruzi growth-3	3T3 cytotox	3T3 cytotox 2
COc1ccccc1NC(=O)N1CC(=O)N2[C@H](CO)[C@@H](c3ccc(-c4ccc(C)cc4)cc3)[C@@H]2C1	.	-24	48	.	.	.	.
C/C=C/c1ccc([C@@H]2[C@H](CO)N3CCCCN(C(=O)Nc4ccc(F)cc4)C[C@@H]23)cc1	59	3	56	.	.	.	.
Cc1noc(C)c1NC(=O)N1C[C@H](O)COC[C@H]2O[C@@H](CC(=O)NCC3CC3)CC[C@@H]21	4	.	-5	.	.	.	.
C[C@H]1CN([C@@H](C)CO)C(=O)c2cccc(NC(=O)c3cnccn3)c2O[C@@H]1CN(C)Cc1ccc(C(=O)O)cc1	-10	-14	-3	.	.	.	.
C[C@H](CO)N1C[C@H](C)[C@@H](CN(C)S(=O)(=O)c2cccs2)Oc2ccc(NS(=O)(=O)c3cccs3)cc2CC1=O	29	-14	.	.	.	.	.
C[C@@H]1CCCCO[C@@H](CN(C)C(=O)Nc2cccc3ccccc23)[C@@H](C)CN([C@@H](C)CO)C(=O)c2cc(NC(=O)C3CCCCC3)ccc2O1	?	-90*	18	110*	69	-5	0
Cc1noc(C)c1S(=O)(=O)Nc1ccc2c(c1)CC(=O)N([C@@H](C)CO)C[C@@H](C)[C@H](CN(C)Cc1ccc(Oc3ccccc3)cc1)O2	?	-70	65	109*	89	-25	104*
COc1cccc(-c2ccc3c(c2)O[C@H](CN(C)Cc2cccnc2)[C@H](C)CN([C@@H](C)CO)S3(=O)=O)c1	100*	-8	-5	97*	101*	63*	66*
CO[C@@H]1CN(C)C(=O)c2cc(NC(=O)c3cnccn3)ccc2OC[C@@H](C)NC[C@H]1C	7	5	.	.	.	.	.
CCc1cnc(N2[C@H](C#N)[C@H](c3ccccc3)[C@@H]2CO)s1	-6	22	1	.	.	.	.
C[C@H]1CN([C@@H](C)CO)C(=O)Cc2cc(NS(=O)(=O)c3cccs3)ccc2O[C@@H]1CN(C)Cc1ccc2c(c1)OCO2	73	27	-11	.	.	.	.
C/C=C/c1ccc([C@H]2[C@@H](CO)N(c3nc(CC)cs3)[C@H]2CNC(C)C)cc1	98*	-45	-5	98*	59	18	103*
CO[C@@H]1CN(C)C(=O)c2ccc(NC(=O)Nc3ccccc3F)cc2OC[C@@H](C)N(C)C[C@H]1C	.	-49	3	.	.	.	.
COc1ccc2c3c([nH]c2c1)[C@H](CO)N(Cc1ccncc1)CC31CCN(C(=O)c2cccnc2)CC1	.	-11	9	.	.	.	.
C[C@@H]1CCCCO[C@@H](CN(C)CC2CCCCC2)[C@H](C)CN([C@@H](C)CO)C(=O)c2cc(NS(=O)(=O)c3ccc(Cl)cc3)ccc2O1	102*	-36	6	105*	94	26	106*
C[C@@H]1CN([C@H](C)CO)S(=O)(=O)c2ccc(C#CCN(C)C)cc2O[C@@H]1CN(C)Cc1ccccn1	75	-18	-5	.	.	.	.
C/C=C/c1ccc(C2[C@H]3CNC[C@@H]2N3Cc2ccc3c(c2)OCO3)cc1 (some centres undefined)	.	-28	6	.	.	.	.
Cc1noc(C)c1NC(=O)N(C)C[C@H]1OCCCC[C@H](C)Oc2ccc(NS(=O)(=O)c3c(C)noc3C)cc2C(=O)N([C@H](C)CO)C[C@@H]1C	-22	1	-5	.	.	.	.
COc1ccc2c3c(n(C)c2c1)[C@@H](CO)N(C(C)=O)CC31CCN(S(=O)(=O)c2ccccc2)CC1	.	-69	7	.	.	.	.
COCC(=O)Nc1ccc2c(c1)OC[C@@H](C)N(C(=O)C1CCCC1)C[C@H](C)[C@H](OC)CN(C)C2=O	-11	-9	12	.	.	.	.
O=C(C[C@@H]1C[C@H]2c3cc(NC(=O)CC4CC4)ccc3O[C@H]2[C@@H](CO)O1)NCc1ccccc1F	-45	9	3	.	.	.	.
